Most compounds without a hit are left out; they make up all but 6% or so of the library.
Tau fluor counter = counter-screen for tau fibril formation inhibitors; 280,000 tested, 0.93% active; Potency, µM (titrated, usually from 57.7 µM), for inactives: at the highest dose activity change, negative = decrease; AID 1463; tau K18 P301L Alexa594 fluorescence, heparin fibrillization; note: nearly all actives have a fitted effect of over 55% in size
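Human K18 P301L tau (15 uM unlabeled plus 0.24 uM Alexa 594-labeled, final) in 100 mM sodium acetate pH 7 was mixed with compound and 20 uM heparin and incubated 6 hr at 37 C.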
Tau FP inhib = inhibitors of human tau fibril formation | 280,000 tested, 0.39% active | AID 1468 | P10636 | Potency, µM (top dose mostly 57.7 µM), inactives show at the highest dose activity, negative = inhibition, actives largely listed as inhibitors | K18 P301L tau heparin fibrillization, Alexa594 FP, 6 h; note: nearly all actives have a fitted effect of over 55% in size
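K18 P301L tau (15 uM unlabeled/0.24 uM Alexa 594-labeled, final) + compound + heparin 20 uM final; 100 mM NaOAc pH 7; 6 hr 37 C; ThT 30 uM final added, 1 hr RT; FP ex 555/em 632 nm.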
Sfp PPTase inh = Sfp phosphopantetheinyl transferase inhibition. Biochemical Sfp PPTase activity, qHTS. 310,000 tested, 3.5% active. Q9F4F7. Potency, µM, inactives show largest response in the series, negative = inhibition, usual class: inhibitors;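 note: the enzyme is Sfp with the accession as filed and its product quenches rhodamine fluorescence; 0% = enzyme reaction without inhibitor and -100% = no enzyme wells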
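Sfp 15 nM + cpd, 15 min RT; start w/ rhodamine-CoA 5 uM, BHQ-2-YbbR 12.5 uM (final); 50 mM Hepes pH 7.6, 10 mM MgCl2, 0.01% NP-40, 0.01% BSA; read 525/598 nm at 0 and 30 min.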
PLK1 PBD inh = blocks phosphopeptide binding to human PLK1 polo-box domain; 360,000 tested, 2.8% active; AID 720504; Potency, µM, for the others: max response, negative = inhibition, actives largely listed as inhibitors; Plk1 PBD binding of FITC phosphopeptide, fluorescence polarization; note: series mostly up to about 57 µM; nearly all actives have a fitted effect of over 65% in size
VDR inh = vitamin D3 receptor (human) inhibition | AID 504847 | VDR-SRC2-3 peptide fluorescence polarization, 2 h | 400,000 tested, 0.93% active | P11473 | Potency, µM, without a hit: max response, negative = inhibition, hits mostly inhibitors
Target sequence (P11473 whole entry, looked up): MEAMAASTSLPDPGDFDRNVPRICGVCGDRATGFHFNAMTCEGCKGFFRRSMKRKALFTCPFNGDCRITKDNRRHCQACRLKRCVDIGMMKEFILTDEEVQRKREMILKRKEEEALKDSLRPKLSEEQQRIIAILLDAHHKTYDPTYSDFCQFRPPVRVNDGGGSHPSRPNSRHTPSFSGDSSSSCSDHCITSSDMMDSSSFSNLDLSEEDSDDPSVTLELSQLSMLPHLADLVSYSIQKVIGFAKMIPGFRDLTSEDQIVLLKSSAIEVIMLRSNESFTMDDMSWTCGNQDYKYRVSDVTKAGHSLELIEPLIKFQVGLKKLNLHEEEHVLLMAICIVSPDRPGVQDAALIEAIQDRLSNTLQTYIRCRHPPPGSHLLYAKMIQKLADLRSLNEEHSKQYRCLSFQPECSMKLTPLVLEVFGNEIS
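The screen uses fluorescence polarization to detect compounds that interfere with recruitment of the SRC2-3 coactivator peptide to VDR; plates are read after 2 h at room temperature.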
Tau ThT inhib = tau fibrillization inhibition (ThT binding) | P10636 | recombinant tau K18 P301L, heparin-induced fibrillization, ThT fluorescence | Potency, µM (titrated, usually from 57.4 µM), without a hit: top-dose activity, negative = inhibition, actives largely listed as inhibitors | 270,000 tested, 2.1% active | AID 1460; note: nearly all actives have a fitted effect of over 55% in size
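ThT emission at 510 nm, taken 1 hr after adding 30 uM dye, quantifies aggregates formed when 20 uM heparin acts on human tau K18 P301L for 6 hr at 37 C.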
Active calls of the source: *; ? = inconclusive; / = no result shown; [ ] = remark or other dose. Calls come from the whole dose curve; as a rule, active = well fitted curve in the direction sought with a large enough effect; inconclusive = small, poorly fitted or top-dose-only effect, or another doubt; inactive = no such curve, though single readings can be large; an effect the other way counts as inactive or inconclusive. Unless noted, % is set by controls: 0 for no effect and ±100 for the full control effect; potency is the fitted concentration of half-maximal effect.

SMILES	Tau fluor counter	Tau FP inhib	Sfp PPTase inh	PLK1 PBD inh	VDR inh	Tau ThT inhib
O=C1c2cccc3cccc(c23)C(=O)N1CC1CCN(CC(O)COc2ccc3ccccc3c2)CC1 (stereo not given)	16µM*[quencher]	-5%	8%	-9%	-5%	13µM*
CCN(/C(N)=N/c1nc(C)cc(C)n1)c1ccccc1	/	/	17%	27µM*	?	/
CN(C)S(=O)(=O)c1ccc(NC(=S)NC(=O)c2ccc(Br)o2)cc1	-25%	-17%	56µM*	/	/	-14%
COc1ccc(C(CC(=O)N2CCN(c3ccccc3)CC2)c2c(OC)cc(OC)c3ccc(=O)oc23)cc1 (stereo not given)	-24%	12%	-3%	-8%	5%	-13%
COc1ccc(Cn2c(CCC(=O)Nc3cc(C)cc(C)c3)nc3cccnc32)cc1	-5%	-10%	/	/	-11%	7%
CC1CCC(NC(=O)CCCn2sc3ccccc3c2=O)CC1 (stereo not given)	/	/	4%	27µM*	?	/
CCOc1ccc(C(C)=O)cc1N1C(=O)C2C3C=CC(C3=C(C)C)C2C1=O (stereo not given)	-1%	-2%	45µM*	-5%	-24%	-4%
COc1cccc(NC(=O)N2CCN(c3cccc(C)c3)C(C)C2)c1 (stereo not given)	-16%	3%	24%	-3%	8%	-19%
CCOC(=O)c1cc(-c2ccc(OC)cc2)n(CCC(=O)NCCc2ccc(OCC)c(OCC)c2)c1C	-7%	9%	/	/	23%	-8%
Cc1cccc(CNc2ccc(C(CC(N)=O)NC(=O)c3cccc(Br)c3)cc2[N+](=O)[O-])c1 (stereo not given)	-5%	-11%	18%	-5%	-15%	-17%
O=c1cc(-c2ccccc2)[nH]n1-c1ccc([N+](=O)[O-])cc1	?	5%	-2%	21µM*	-18%	13µM*
O=S1(=O)C=C(Sc2nc3ccccc3s2)c2ccccc21	-14%	?	50µM*	2.7µM*	13µM*	10µM*
O=[N+]([O-])c1ccccc1/C=C/C=N/n1c(-c2cc(-c3ccccc3)n[nH]2)n[nH]c1=S	?	1%	18µM*	?	-7%	-17%
Cc1ccc(C(C)(C)c2ccc(C)cc2)cc1	/	/	12%	/	5%	/
CCc1nc2oc3cc(OC)ccc3c(=O)c2c(=O)n1Cc1ccco1	-3%	2%	35µM*	-18%	17%	-15%
COc1cccc(CN(C(=O)COc2ccccc2[N+](=O)[O-])C2CCS(=O)(=O)C2)c1 (stereo not given)	/	/	-10%	24µM*	-19%	/
COc1ccc(-n2nc(-c3ccc(C)cc3)c3cnc4cc(F)c(F)cc4c32)cc1	3%	-1%	/	/	-16%	0%
Nc1c(C(=O)Nc2ccccc2)nnn1Cc1ccc(F)cc1Cl	-18%	-10%	/	/	-2%	1%
O=C(CSC1=Nc2ccccc2C2=NC(Cc3ccccc3)C(=O)N12)Nc1ccccc1 (stereo not given)	-11%	3%	/	/	0%	5%
CC(Oc1ccccc1)C(=O)Nc1ccc(S(=O)(=O)N2CCN(C)CC2)cc1 (stereo not given)	/	/	/	-6%	-25%	/
COC(=O)c1ccc([C@H]2Nc3ccc(S(=O)(=O)Nc4cccc(C)c4)cc3[C@H]3C=CC[C@H]32)cc1	?	4%	/	/	-12%	?
O=C(NC(C(=O)c1ccccc1)n1cnccc1=O)c1ccccc1 (stereo not given)	-4%	-5%	11%	-30%	-5%	-13%
Cc1[nH]c2ccccc2c1N=Nc1cccc(C(=O)O)c1	-23%	12%	2%	-7%	-12%	7.9µM*
COc1cc2nc(Nc3cccc(F)c3)nc(N)c2cc1OC	?	?	?	-1%	-16%	?
Cc1ccc(S(=O)(=O)Nc2ccc3c4c(cccc24)CC3)c(C)c1	/	/	/	-6%	-11%	/
COCCCn1c(=N)c(C(=O)NCc2ccco2)cc2c(=O)n3cccc(C)c3nc21	1%	7%	/	/	-19%	-4%
Cc1ccccc1/C=N/Nc1nc2ccccc2c(=O)n1O	-12%	4%	32µM*	12µM*	-11%	/
COc1cc(C2NC(=O)C(C#N)=C(S)N2c2ccc(C)cc2)ccc1OC(C)C (stereo not given)	8%	1%	?	?	28µM*	8%

Screening data as filed in PubChem.
